Reference: PubChem BioAssay (Tox21)
Inconclusive results are not listed. Active and inactive are the calls of the source. Unless noted, the call rests on the fitted dose curve; in most records, active means well fitted curve in the direction sought with a large enough effect in the repeat runs; inconclusive means weak or mixed curves; inactive means no such curve, though single readings can be large; an effect the other way counts as inactive or inconclusive.

What was measured:
[1] = qHTS assay to identify small molecule agonists of the vitamin D receptor (VDR) signaling pathway - cell viability counter screen (AID 743224); settings: VDR-bla HEK293T viability, CellTiter-Glo luminescence, 16 h; series mostly up to 62.6 µM; further: nearly all actives have a fitted effect of over 50% in size
In short: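 Cytotoxicity counter screen: VDR-bla cells, 16 h compound exposure at 37C, 5% CO2; CellTiter-Glo luminescence, 30 min RT, same wells as bla read.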

[2] = qHTS assay to identify small molecule antagonists of the vitamin D receptor (VDR) signaling pathway - cell viability counter screen (AID 743225); settings: VDR-bla HEK293T viability, CellTiter-Glo luminescence, 16 h; series mostly up to 61 µM; further: nearly all actives have a fitted effect of over 50% in size
In short: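 VDR-UAS-bla HEK 293T cells were plated and incubated 4 h at 37C, then dosed with compound plus 3 nM (final) 1-alpha,25-dihydroxyvitamin D3 for 16 h. After the 2 h beta-lactamase read, viability in the same wells was read as CellTiter-Glo luminescence after 30 min at room temperature.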

[3] = qHTS assay to identify small molecule agonists of the NFkB signaling pathway - cell viability counter screen (AID 1159515; calls by dose curve; further: nearly all actives have a fitted effect of over 55% in size); settings: NFkB-bla ME-180 viability, CellTiter-Glo luminescence, 5 h; series mostly up to 61 µM
In short: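 ME-180 NFkB-bla cells, 2,000/well; overnight attach; compound 5 hr, 37 C/5% CO2; LiveBLAzer substrate 1.5 hr RT; then CellTiter-Glo in same wells, 30 min RT, luminescence read.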

[4] = qHTS assay to identify small molecule agonists of the endoplasmic reticulum stress response signaling pathway - cell viability counter screen (AID 1159517; calls by dose curve;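 further: HeLa cells carrying an ER stress response element beta-lactamase reporter; nearly all actives have a fitted effect of over 50% in size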); settings: ESRE-bla HeLa viability, CellTiter-Glo luminescence, 5 h; series mostly up to 61 µM
In short: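 Steps: seed 1,500 ESRE-bla HeLa cells per well; incubate overnight at 37 C, 5% CO2; add compounds in DMSO for 5 hr; run FRET substrate 2 hr RT; add CellTiter-Glo, wait 30 min, read luminescence.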

[5] = qHTS assay to identify small molecule antagonists of the retinoid-related orphan receptor gamma (ROR-gamma) signaling pathway - cell viability counter screen (AID 1159520); settings: Tet-on RORgamma CHO cells viability, ATP luminescence, 16 h; series mostly up to 92.4 µM; further: nearly all actives have a fitted effect of over 50% in size
In short: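 Tet-on ROR gamma CHO cells were given compounds for 2 hr, then doxycycline hyclate at 1 uM final, and incubated 16 hr at 37 C. Viability was measured as ATP content by CellTiter-Glo luminescence.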

[6] = molecular target: Nuclear receptor ROR-gamma (Homo sapiens) (UniProt P51449); assay: qHTS assay to identify small molecule antagonists of the retinoid-related orphan receptor gamma (ROR-gamma) signaling pathway (AID 1159521); settings: Tet-on RORgamma CHO cells, RORE-luciferase, 16 h; series mostly up to 92.4 µM
In short: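 Tet-on ROR-gamma CHO cells with ROR response element-luciferase reporter; compounds added 2 hr before 1 uM doxycycline induction, then 16 hr at 37 C. Antagonism scored as decreased ONE-Glo luminescence.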

[7] = qHTS assay to identify small molecule agonists of the AP-1 signaling pathway - cell viability counter screen (AID 1159525; calls by dose curve; further: nearly all actives have a fitted effect of over 55% in size); settings: ME-180 AP-1-bla cells viability, ATP luminescence, 5 h; series mostly up to 76.8 µM
In short: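 Same-well cytotoxicity counter screen of the Tox21 10K library in ME-180 cells. The readout is ATP-dependent luminescence after 5 h compound treatment. Data are normalised to DMSO and tetra n-octyl ammonium bromide controls.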

[8] = qHTS assay to identify small molecule agonists of the AP-1 signaling pathway (AID 1159526; calls by dose curve); settings: ME-180 (cervical carcinoma) AP-1-bla reporter, beta-lactamase FRET ratio, 5 h; series mostly up to 76.8 µM
[9] = qHTS assay to identify small molecule agonists of the RXR signaling pathway - cell viability counter screen (AID 1159529); settings: RXR-alpha-bla HEK293T viability, CellTiter-Glo, 16 h; series mostly up to 76.8 µM; further: nearly all actives have a fitted effect of over 50% in size
In short: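 RXR-alpha-UAS-bla HEK 293T cells in medium with 2% charcoal-stripped FBS were pre-incubated 5 hr, then compound-treated 16 hr at 37 C. Viability was read by CellTiter-Glo luminescence in the same wells as the beta-lactamase assay, with tetraoctyl ammonium bromide as positive control.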

[10] = qHTS assay to identify small molecule antagonists of the retinoid acid receptor (RAR) signaling pathway - cell viability counter screen (AID 1159551); settings: C3RL4 cells viability, ATP luminescence (CellTiter-Glo), 6 h; series mostly up to 92.4 µM; further: nearly all actives have a fitted effect of over 35% in size
In short: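 C3RL4 RARE-luciferase line; cpds + retinol 1 uM final, 6 h, 37 C/5% CO2; CellTiter-Glo ATP luminescence, 30 min RT.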

[11] = qHTS assay to identify small molecule antagonists of the retinoic acid receptor (RAR) signaling pathway (AID 1159552; further: nearly all actives have a fitted effect of over 50% in size); settings: C3RL4 RARE luciferase reporter, retinol-stimulated, 6 h; series mostly up to 92.4 µM
In short: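 Retinol signaling pathway inhibitors screened in C3RL4 RARE-luciferase reporter cells seeded overnight at 37 C, then compounds added with 1 uM (final) retinol as pathway substrate. After 6 hr at 37 C, luciferase luminescence read after 30 min at room temperature.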

[12] = qHTS assay to identify small molecule agonists of the retinoic acid receptor (RAR) signaling pathway (AID 1159553); settings: C3RL4 RARE luciferase reporter, agonist, 6 h; activation: at 73.3 µM (top of the series) unless noted
In short: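 RARE-luc C3RL4 cells; overnight attachment 37 C/5% CO2; compound (DMSO) 6 hr; luciferase reagent, 30 min RT; luminescence read-out.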

[13] = qHTS assay to identify small molecule antagonists of the estrogen related receptor (ERR) signaling pathway - cell viability counter screen (AID 1224818); settings: ERR reporter cell line viability counter screen; series mostly up to 46.1 µM
In short: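 Fluorescence from CellTiter-Fluor, read 30 min after reagent addition at 37 C, measured viability of ERR cells exposed to compounds for 17.5 h. Cells had settled 6 h before dosing.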

[14] = qHTS assay to identify small molecule antagonists of the estrogen related receptor signaling pathway with the pleiotropic PPARgamma coactivator (PGC) cell viability counter screen (AID 1224822); settings: ERR/PGC reporter cell line viability counter screen; series mostly up to 46.1 µM
In short: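 Fluorescence read-out of CellTiter-Fluor after 30 min at 37 C; PGC/ERR cells, 2,000 per well, had been exposed to DMSO-dissolved compounds for 17.5 h following a 6 h pre-incubation.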

[15] = qHTS assay to identify small molecule agonists of the estrogen related receptor (ERR) signaling pathway (AID 1224820); settings: ERR reporter cell line, luciferase agonist mode; series mostly up to 46.1 µM
In short: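 Following a 6 h settling period, 2,000 ERR cells per well receive DMSO-dissolved compounds by pin tool and incubate 18 h at 37 C; agonist activity is scored from One-Glo luminescence read 30 min post-addition.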

[16] = tested on: estrogen-related receptor alpha (ERRalpha) with PGC-1alpha coactivator, human; assay: qHTS assay to identify small molecule antagonists of the estrogen related receptor signaling pathway with the pleiotropic PPARgamma coactivator (PGC) (AID 1224821; calls by dose curve); settings: ERR/PGC reporter cell line, luciferase, antagonist mode; series mostly up to 46.1 µM
In short: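 Screening used NTP's PGC/ERR cells, dosed via pin tool with compound in DMSO alongside positive and negative controls. After 18 h at 37 C, One-Glo reagent sat 30 min at room temperature before luminescence detection.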

Measured: Potency

CCCCCCC1CCCC(=O)O1 (centres undefined)
not listed: [13] | [14] | [15] | [16]
inactive: all other assays above

CCCCOC(=O)CC
not listed: [13] | [14] | [15] | [16]
inactive: all other assays above

O=C(O)c1cc(-c2ccc(F)cc2F)ccc1O
inactive: [1] | [3] | [4] | [5] | [6] | [7] | [8] | [9] | [10]

CC(CCc1ccccc1)NCC(O)c1ccc(O)c(C(N)=O)c1 (centres undefined)
inactive: [13] | [14]

O=C1CCc2cc(OCCCCc3nnnn3C3CCCCC3)ccc2N1
inactive: [13] | [14]

OCCN1CCN(CCCN2c3ccccc3Sc3ccc(C(F)(F)F)cc32)CC1
inactive: [15] | [16]
